This passage reports growth results from the supplement of paper PMC9262897, “Low-cost anti-mycobacterial drug discovery using engineered E. coli” (Nature Communications, 2022).

Counter-ions that a name gives are not always drawn. ± gives the standard deviation of the averaged measurements.

Holding throughout (assay): growth (OD600 after 10 h); higher = more growth (less inhibition)
Test [1] concerns E. coli TESEC Alr+ wild-type control. The following applies: compound 0.1 mM; raw OD600 reference: median of DMSO wells 0.241, cell-free background 0.041. How it is done: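 TESEC Mtb Alr E. coli, or the Alr+ wild-type control, in 384-well plates with Prestwick library compounds at 0.1 mM and 1% DMSO, across arabinose induction levels of 1E3 to 1E7 nM. Growth is read as OD600 after 10 h at 37 °C in triplicate biological replicates.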

In the next test the test system is E. coli TESEC Mtb Asd. The following applies: compound 0.1 mM. How it is done:
(§1)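 TESEC E. coli strains in which the native enzyme is deleted and replaced by arabinose-inducible Mtb Asd, DapB, CysH or TrpD, each grown in its selective medium. Strains were screened against the Prestwick library at 0.1 mM and 1% DMSO in 384-well format at low and high arabinose induction. Growth is read as OD600 after 10 h in triplicate.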

The subject of a further test is E. coli TESEC Mtb DapB. The following applies: compound 0.1 mM. How it is done:
as §1

Test [2] concerns E. coli TESEC Alr+ wild-type control. The following applies: compound 0.1 mM; raw OD600 reference: median of DMSO wells 0.49, cell-free background 0.052. How it is done:
(§2)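 TESEC Mtb Alr E. coli (ΔaraC ΔtolC ΔentC Δalr ΔdadX, arabinose-inducible Mtb Alr) or the Alr+ wild-type control strain, grown in defined M9-fructose medium without D-alanine in 96-well plates with Prestwick library compounds at 0.1 mM and 1% DMSO. Low Alr induction is 0.1 µM arabinose and high induction is 10 mM arabinose.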

Another test deals with E. coli TESEC Mtb Alr. The following applies: compound 0.1 mM. As to the method: as §2
Where [3] appears, read: arabinose induction (level): High, raw OD600 reference: median of DMSO wells 0.331, cell-free background 0.041.
[4] abbreviates: arabinose induction (level): Low, raw OD600 reference: median of DMSO wells 0.417, cell-free background 0.041.
Setting [5] is: arabinose induction (level): High, raw OD600 reference: median of DMSO wells […], cell-free background 0.041.
Setting [6] is: arabinose induction (level): Low, raw OD600 reference: median of DMSO wells 0.227, cell-free background 0.041.
[7] abbreviates: arabinose 100 nM, raw OD600 reference: median of DMSO wells 0.413, cell-free background 0.052.
Setting [8] is: arabinose 10000000 nM, raw OD600 reference: median of DMSO wells […], cell-free background 0.052.

With `CC(c1cc2ccccc2s1)N(O)C(N)=O` (stereo not drawn) [Zileuton], the growth in test [1] was 0.229 ± 0.004; in the test with E. coli TESEC Mtb Asd (setting [3]) it was 0.338 ± 0.022; in the test with E. coli TESEC Mtb Asd (setting [4]) it was 0.352 ± 0.012; in the test on E. coli TESEC Mtb DapB (setting [5]), 0.216 ± 0.029; in the test with E. coli TESEC Mtb DapB (setting [6]), 0.216 ± 0.017; in test [2], 0.457 ± 0.011. The growth in the test on E. coli TESEC Mtb Alr (setting [7]) was 0.403 ± 0.0065; in the test on E. coli TESEC Mtb Alr (setting [8]), 0.3407 ± 0.00091.

For the molecule `CO/N=C(\C(=O)N[C@@H]1C(=O)N2C(C(=O)O)=C(C[N+]3(C)CCCC3)CS[C@H]12)c1csc(N)n1` [Cefepime hydrochloride], the growth in test [1] came to 0.0426 ± 0.00078; in the test with E. coli TESEC Mtb Asd (setting [3]), 0.197 ± 0.017; with E. coli TESEC Mtb Asd (setting [4]), 0.188 ± 0.012; in the test on E. coli TESEC Mtb DapB (setting [5]), 0.182 ± 0.0028; in the test with E. coli TESEC Mtb DapB (setting [6]), 0.173 ± 0.011; in test [2], 0.0488 ± 0.0038. For the same molecule, the growth is 0.0455 ± 0.00017 with E. coli TESEC Mtb Alr (setting [7]) and 0.0731 ± 0.0077 with E. coli TESEC Mtb Alr (setting [8]).

For `CN(Cc1cnc2nc(N)nc(N)c2n1)c1ccc(C(=O)N[C@@H](CCC(=O)O)C(=O)O)cc1` [Methotrexate], the growth in test [1] came out at 0.225 ± 0.0067; with E. coli TESEC Mtb Asd (setting [3]) it was 0.24 ± 0.055; with E. coli TESEC Mtb Asd (setting [4]), 0.359 ± 0.022; in the test with E. coli TESEC Mtb DapB (setting [5]), 0.2 ± 0.0058; in the test on E. coli TESEC Mtb DapB (setting [6]) it was 0.254 ± 0.022; in test [2], 0.102 ± 0.0015. Also, the growth in the test with E. coli TESEC Mtb Alr (setting [7]) is 0.277 ± 0.14; in the test on E. coli TESEC Mtb Alr (setting [8]), 0.126 ± 0.0066.

For `N=c1nc(N2CCCCC2)cc(N)n1O` [Minoxidil], the growth was found to be 0.244 ± 0.0093 in test [1]; 0.371 ± 0.048 in the test with E. coli TESEC Mtb Asd (setting [3]); 0.384 ± 0.054 in the test on E. coli TESEC Mtb Asd (setting [4]); 0.18 ± 0.0054 with E. coli TESEC Mtb DapB (setting [5]); 0.209 ± 0.019 in the test with E. coli TESEC Mtb DapB (setting [6]); 0.45 ± 0.038 in test [2]. Besides, the results for the growth in the test with E. coli TESEC Mtb Alr (setting [7]) and with E. coli TESEC Mtb Alr (setting [8]) were 0.406 ± 0.0072 and 0.379 ± 0.034, respectively.

With `O=C(O)c1cccnc1` [Niacin], the growth in test [1] is 0.28 ± 0.0091; with E. coli TESEC Mtb Asd (setting [3]), 0.397 ± 0.019; in the test with E. coli TESEC Mtb Asd (setting [4]), 0.461 ± 0.0099; in the test on E. coli TESEC Mtb DapB (setting [5]), 0.211 ± 0.016; in the test on E. coli TESEC Mtb DapB (setting [6]), 0.238 ± 0.0084; in test [2], 0.522 ± 0.086. The growth with E. coli TESEC Mtb Alr (setting [7]) amounted to 0.423 ± 0.028; in the test with E. coli TESEC Mtb Alr (setting [8]), 0.431 ± 0.014.

On to `CC(C)NC[C@@H](O)COc1ccc(CC(N)=O)cc1` [(R)-(+)-Atenolol], for which the growth was determined as 0.255 ± 0.004 in test [1]; 0.485 ± 0.012 with E. coli TESEC Mtb Asd (setting [3]); 0.442 ± 0.033 in the test on E. coli TESEC Mtb Asd (setting [4]); 0.243 ± 0.059 in the test on E. coli TESEC Mtb DapB (setting [5]); 0.25 ± 0.017 in the test with E. coli TESEC Mtb DapB (setting [6]); 0.546 ± 0.038 in test [2]. Also, the growth amounted to 0.405 ± 0.019 with E. coli TESEC Mtb Alr (setting [7]) and 0.342 ± 0.012 in the test with E. coli TESEC Mtb Alr (setting [8]).

With `CCOC(=O)C1=C[C@]2(CC)CCCN3CCc4c(n1c1ccccc41)[C@@H]32` [Vinpocetine], the growth was found to be 0.216 ± 0.0075 in test [1]; 0.232 ± 0.0031 with E. coli TESEC Mtb Asd (setting [3]); 0.379 ± 0.069 with E. coli TESEC Mtb Asd (setting [4]); 0.164 ± 0.0032 in the test with E. coli TESEC Mtb DapB (setting [5]); 0.191 ± 0.0094 in the test with E. coli TESEC Mtb DapB (setting [6]); 0.557 ± 0.044 in test [2]. For the same molecule, the growth with E. coli TESEC Mtb Alr (setting [7]) worked out at 0.4094 ± 0.0032; in the test with E. coli TESEC Mtb Alr (setting [8]) it was 0.337 ± 0.016.

For the molecule `Clc1ccc(CSC(Cn2ccnc2)c2ccc(Cl)cc2Cl)cc1` (stereo not drawn) [Sulconazole nitrate], the growth in test [1] was determined as 0.0579 ± 0.0028; in the test with E. coli TESEC Mtb Asd (setting [3]), 0.0615 ± 0.0029; in the test with E. coli TESEC Mtb Asd (setting [4]) it was 0.0557 ± 0.0015; in the test with E. coli TESEC Mtb DapB (setting [5]), 0.0605 ± 0.00098; in the test on E. coli TESEC Mtb DapB (setting [6]), 0.0607 ± 0.0018; in test [2], 0.0607 ± 0.0028. Further, the growth amounted to 0.0787 ± 0.039 in the test with E. coli TESEC Mtb Alr (setting [7]) and 0.0898 ± 0.0077 in the test with E. coli TESEC Mtb Alr (setting [8]).

`CC1(O)CCOC(=O)C1` (stereo not drawn) [Mevalonic-D, L acid lactone]: the growth was 0.244 ± 0.0056 in test [1]; 0.269 ± 0.027 with E. coli TESEC Mtb Asd (setting [3]); 0.402 ± 0.022 in the test on E. coli TESEC Mtb Asd (setting [4]); 0.183 ± 0.011 in the test with E. coli TESEC Mtb DapB (setting [5]); 0.206 ± 0.024 in the test on E. coli TESEC Mtb DapB (setting [6]); 0.506 ± 0.11 in test [2]. For the same molecule, the growth is 0.394 ± 0.03 in the test with E. coli TESEC Mtb Alr (setting [7]) and 0.349 ± 0.015 with E. coli TESEC Mtb Alr (setting [8]).

Regarding `Cc1c(Nc2ncccc2C(=O)O)cccc1C(F)(F)F` [Flunixin meglumine], the growth turned out to be 0.146 ± 0.0033 in test [1]; 0.157 ± 0.0086 in the test with E. coli TESEC Mtb Asd (setting [3]); 0.125 ± 0.0096 in the test with E. coli TESEC Mtb Asd (setting [4]); 0.178 ± 0.0075 with E. coli TESEC Mtb DapB (setting [5]); 0.187 ± 0.01 in the test on E. coli TESEC Mtb DapB (setting [6]); 0.373 ± 0.034 in test [2]. The growth in the test on E. coli TESEC Mtb Alr (setting [7]) came to 0.277 ± 0.026; with E. coli TESEC Mtb Alr (setting [8]) it was 0.146 ± 0.021.

With `C#C[C@]1(O)CC[C@H]2[C@@H]3CCc4cc(O)ccc4[C@H]3CC[C@@]21C` [Ethinylestradiol], the growth was 0.0556 ± 0.00079 in test [1]; 0.112 ± 0.017 in the test with E. coli TESEC Mtb Asd (setting [3]); 0.0911 ± 0.062 with E. coli TESEC Mtb Asd (setting [4]); 0.0856 ± 0.007 in the test with E. coli TESEC Mtb DapB (setting [5]); 0.0703 ± 0.0015 in the test with E. coli TESEC Mtb DapB (setting [6]); 0.0818 ± 0.0029 in test [2]. In addition, the results for the growth in the test with E. coli TESEC Mtb Alr (setting [7]) and in the test with E. coli TESEC Mtb Alr (setting [8]) were 0.303 ± 0.024 and 0.0705 ± 0.016, respectively.
